This note sets out measurements from PubChem BioAssay.

By inhibition is commonly meant the change of the read-out against control, counted positive when it falls.

Experiment [1] addresses Nuclear receptor coactivator 1 (Homo sapiens) (UniProt Q15788). Description: NCOA1 GAL4-fusion reporter inhibition – cell-based, luminescence, quadruplicate, confirmation (AID 588820).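 Further: 0% = DMSO wells and 100% = gossypol 36 µM treated wells.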 Conditions: HEK293 GAL4-SRC1 luciferase reporter, at 3.6 µM, hits give high values.
Experiment [2] can be described thus: repression of VP16-driven luciferase reporter – cell-based, luminescence, high throughput, counter-screen for SRC1 inhibitor project (AID 588824; in the data active means inhibition above about 25%). Conditions: cell-based VP16 transactivation luciferase luminescence; at 3.6 µM; hits give high values. Background: In a reporter assay the amount or activity of a reporter protein is the signal.

Each structure is given as a SMILES string. Unmarked numbers belong to inactive results. Activity calls are given as the source filed them.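 How the source made its calls, unless noted: active means mean inhibition above 46.68%, the untreated control wells mean plus 3 SD; inactive means the rest.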

Nuclear receptor coactivator 1 (Homo sapiens), sequence (Q15788 whole entry, looked up, the tested form may be a part): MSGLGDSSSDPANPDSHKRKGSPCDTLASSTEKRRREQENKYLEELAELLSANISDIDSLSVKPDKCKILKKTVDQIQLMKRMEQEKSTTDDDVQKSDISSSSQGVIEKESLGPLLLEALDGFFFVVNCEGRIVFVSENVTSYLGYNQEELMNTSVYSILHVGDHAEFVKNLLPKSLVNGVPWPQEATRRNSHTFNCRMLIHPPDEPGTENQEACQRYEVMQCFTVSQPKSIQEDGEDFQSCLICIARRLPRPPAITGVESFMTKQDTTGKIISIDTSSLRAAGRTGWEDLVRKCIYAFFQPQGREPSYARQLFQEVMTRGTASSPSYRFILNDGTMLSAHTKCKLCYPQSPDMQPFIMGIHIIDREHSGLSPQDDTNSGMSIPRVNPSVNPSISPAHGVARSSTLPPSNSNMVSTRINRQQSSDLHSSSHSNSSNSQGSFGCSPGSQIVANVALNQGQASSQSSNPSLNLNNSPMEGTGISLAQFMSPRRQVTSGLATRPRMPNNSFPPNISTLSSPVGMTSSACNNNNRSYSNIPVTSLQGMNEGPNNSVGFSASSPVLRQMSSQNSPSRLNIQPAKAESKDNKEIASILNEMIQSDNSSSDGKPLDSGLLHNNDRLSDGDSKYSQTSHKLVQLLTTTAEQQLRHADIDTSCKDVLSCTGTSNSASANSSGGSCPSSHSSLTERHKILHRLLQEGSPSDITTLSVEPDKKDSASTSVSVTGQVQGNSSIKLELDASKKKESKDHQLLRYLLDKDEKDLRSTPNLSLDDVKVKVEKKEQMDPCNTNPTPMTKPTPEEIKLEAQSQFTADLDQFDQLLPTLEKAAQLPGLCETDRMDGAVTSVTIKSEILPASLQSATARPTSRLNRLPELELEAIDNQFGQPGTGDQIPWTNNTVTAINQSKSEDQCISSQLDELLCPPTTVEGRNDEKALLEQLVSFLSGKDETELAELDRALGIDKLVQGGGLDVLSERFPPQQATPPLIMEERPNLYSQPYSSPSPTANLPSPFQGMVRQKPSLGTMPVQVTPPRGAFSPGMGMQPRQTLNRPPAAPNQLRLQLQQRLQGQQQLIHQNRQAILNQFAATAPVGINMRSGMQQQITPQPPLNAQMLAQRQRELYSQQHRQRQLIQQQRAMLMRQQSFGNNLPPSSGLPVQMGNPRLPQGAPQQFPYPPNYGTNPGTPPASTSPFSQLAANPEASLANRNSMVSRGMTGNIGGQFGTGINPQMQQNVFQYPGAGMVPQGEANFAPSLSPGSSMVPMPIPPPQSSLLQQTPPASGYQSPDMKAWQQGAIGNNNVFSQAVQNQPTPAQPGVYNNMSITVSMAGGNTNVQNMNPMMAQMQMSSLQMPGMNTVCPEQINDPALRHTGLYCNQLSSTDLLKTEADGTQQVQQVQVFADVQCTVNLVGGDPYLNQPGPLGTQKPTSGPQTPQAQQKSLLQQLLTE

Take `COc1ccc(N(Cc2cc3cc(OC)ccc3[nH]c2=O)S(=O)(=O)c2ccc(NC(C)=O)cc2)cc1`: the inhibition was -21.4% in experiment [1] and -1.84% in experiment [2].
On to `CC(=O)N/C(=N/c1nc(C)cc(C)n1)Nc1cccc(C)c1C`, for which the values for the inhibition in experiment [1] and in experiment [2] were -0.27% and -6.32%, respectively.
As to `CC(C)(C)NC(=O)C1(C)CCC(=O)N1CCCn1ccnc1` (stereo not drawn), the inhibition in experiment [1] is 22.2%; in experiment [2], 16.9%.
In the case of `CCC1(c2ccc(F)cc2)NC(=O)N(CC(=O)NCC(=O)Nc2cccc(C)c2C)C1=O` (stereo not drawn), the inhibition is 6.24% in experiment [1] and 6.8% in experiment [2].
Turning to `CCN(CC)c1ccc(NC(=O)CSc2n[nH]c(-c3ccco3)n2)cc1`, the inhibition in experiment [1] was -8.8%; in experiment [2], -1.86%.
On the same counts, the results for `CO/N=C/C(c1ccc(Cl)nc1)S(=O)(=O)c1ccccc1` (stereo not drawn) are -12.5% and -1.73%.
`O=C(Nc1ccc(OCC(F)(F)C(F)F)c(C(F)(F)F)c1)c1ccccc1O`: the results for the inhibition in experiment [1] and in experiment [2] were -35.3% and 6.93%, respectively.
As to `COc1ccc(/C=N/Nc2nc3ccccc3[nH]2)c(OC)c1OC`, the figures for the inhibition in experiment [1] and in experiment [2] were -27.8% and -23%, respectively.
Regarding `O=C(c1nnsc1S(=O)c1ccc(Cl)cc1)N1CCOCC1` (stereo not drawn), the inhibition in experiment [1] was -24.9%; in experiment [2], -6.26%.
Consider `O=C(CSc1n[nH]c(-c2cccnc2)n1)Nc1ccc([N+](=O)[O-])cc1`, for which the inhibition in experiment [1] is -26.9%; in experiment [2], -8.24%.
Taken in the same sequence, the figures for `O=C1c2cccc(NCCCNCCO)c2C(=O)c2cccc(NCCCNCCO)c21` were 7.28% and 16.3%.
With `COc1ccc(C(=O)NNC(=O)C(=O)Nc2ccc(C)c(Cl)c2)cc1`, the values for the inhibition in experiment [1] and in experiment [2] were 5.87% and -0.11%, respectively.
Taken in the same sequence, the figures for `CCOC(=O)C1=C(COC(=O)/C=C/c2ccc(OC)c(OC)c2)NC(=O)NC1C` (stereo not drawn) were -16.4% and -2.04%.
Turning to `CCc1nc2c(OCc3c(C)noc3C)cccn2c1N(C=O)Cc1ccccc1`, the inhibition in experiment [1] is -4.23%; in experiment [2] it was -5.1%.
With `C[C@H](N)c1nnc(SCC(N)=O)o1`, the inhibition in experiment [1] was -1.81%; in experiment [2] it was -12.9%.
With `CC(C)(CNC(=O)c1ccc(-c2cccc(C(F)(F)F)c2)o1)N1CCOCC1`, the results for the inhibition in experiment [1] and in experiment [2] were -2.1% and -0.96%, respectively.
As to `O=C1NC(=S)N/C1=C/c1ccc2c(c1)OCO2`, the inhibition in experiment [1] was 10.2%; in experiment [2] it was 16.3%.
Taken in the same sequence, the figures for `COc1cc2c(cc1OC)C(C)N(C(=O)c1cc3ccccc3o1)CC2` (stereo not drawn) were -4.6% and 2.25%.
On to `COc1ccc(CNC(=O)c2ccc(N3CCC4(CC3)CC(c3ccc(Cl)cc3)=NO4)c([N+](=O)[O-])c2)cc1`, for which the inhibition is 6.27% in experiment [1] and 28.2% (active) in experiment [2].
As for `COc1cc(/C=N/NC(=O)NC23CC4CC(CC(C4)C2)C3)ccc1OCC(N)=O`, the inhibition is -24.7% in experiment [1] and -17.2% in experiment [2].
As for `CC(=O)c1sc2nc(C)c3c(c2c1N)CCCC3`, the results for the inhibition in experiment [1] and in experiment [2] were 13.4% and 3.88%, respectively.
Taken in the same sequence, the figures for `c1cc2c(cn1)cnc1cscc12` were 40.9% and 7.33%.
Consider `CC(C)Oc1ccccc1NC(=O)CSc1nc2ccccc2c(=O)n1C`, for which the inhibition was -5.84% in experiment [1] and 13.4% in experiment [2].
Consider `CSc1nc2[nH]ncc2c(=O)[nH]1`, for which the inhibition in experiment [1] is -1.61%; in experiment [2] it was 1.46%.
On the same counts, the results for `COc1ccc(CCN(C)C(=O)CSc2nnc(C3CC3)n2N)cc1OC` are 6.18% and 12.5%.
Take `c1ccc(-n2cnc3cc(NCc4cccs4)ccc32)cc1`: the inhibition in experiment [1] is -69.4%; in experiment [2], -44.1%.
Turning to `Cc1cc2[nH]c(=O)c(=O)[nH]c2cc1S(=O)(=O)NC1CCC(C)CC1` (stereo not drawn), the inhibition is -3.97% in experiment [1] and -2.19% in experiment [2].
Take `CC1CCN(C(=O)c2scc3c2OCCO3)CC1`: the figures for the inhibition in experiment [1] and in experiment [2] were 18.3% and 8.58%, respectively.
Regarding `O=C(N/N=C/c1cc(Cl)ccc1O)c1ccccc1Br`, the inhibition in experiment [1] was 12.6%; in experiment [2], 7.53%.
In the case of `Nc1nc(N)c2c(ccc3nccc32)[nH]1`, the inhibition in experiment [1] was -7.68%; in experiment [2] it was 24.9%.
In the case of `CC(C)OCCCn1c(=O)c2ccccc2n2c(CCC(=O)N3CCN(c4ccccn4)CC3)nnc12`, the inhibition in experiment [1] is -22.8%; in experiment [2], -9.58%.
As to `Cc1cccc(C)c1NC(=S)N(CCN(C)C)Cc1cccs1`, the inhibition in experiment [1] is -19.4%; in experiment [2], -2.41%.
As to `O=c1cc(N2CCN(c3ccccc3Cl)CC2)[nH]c(=O)n1Cc1ccc(F)cc1`, the inhibition in experiment [1] was -4.06%; in experiment [2] it was 16.8%.
Take `Cc1ccc(S(=O)(=O)NCc2ccc3c(c2)OCO3)cc1C`: the figures for the inhibition in experiment [1] and in experiment [2] were -20.8% and 1.6%, respectively.
As to `COc1cc(OC)c(OC)cc1/C=C1\CC(C)C/C(=C\c2cc(OC)c(OC)cc2OC)C1=O` (stereo not drawn), the figures for the inhibition in experiment [1] and in experiment [2] were -33.6% and 2.73%, respectively.
Taken in the same sequence, the figures for `COc1ccc(NC(=O)COc2ccccc2Cc2ccccc2)cc1S(N)(=O)=O` were 38.1% and 32.3% (active).
As to `O=C(Nc1ccc(S(=O)(=O)N2CCCCC2)cc1)C1CCN(C(=O)c2ccc(F)cc2)CC1`, the inhibition in experiment [1] is 7.57%; in experiment [2], -1.11%.
Taken in the same sequence, the figures for `c1ccc(-c2cc(N3CCCCC3)nc(-c3ccccc3)n2)cc1` were -21.1% and -2.43%.
Consider `COc1ccc(-n2cnc(N)c2C(=O)c2cccc([N+](=O)[O-])c2)cc1`, for which the figures for the inhibition in experiment [1] and in experiment [2] were 38.1% and 18.6%, respectively.
For `COCCn1cnc2c1c(=O)n(Cc1ccccc1C#N)c(=O)n2Cc1ccccc1`, the values for the inhibition in experiment [1] and in experiment [2] were -22.2% and 1.6%, respectively.
Taken in the same sequence, the figures for `Cc1cc(C)cc(C(=O)Nc2cccc(NC(=O)c3ccco3)c2)c1` were -11.1% and 9.42%.
Taken in the same sequence, the figures for `Cc1ccc(N2CC(C(=O)N3CCC(C(=O)NCCCOC(C)C)CC3)CC2=O)cc1` (stereo not drawn) were -30.7% and -8.26%.
On to `O=C(c1ccccc1Sc1ccccc1[N+](=O)[O-])N1CCCCC1`, for which the figures for the inhibition in experiment [1] and in experiment [2] were 10.1% and 14.3%, respectively.
Take `O=C(NCCc1ccc(F)cc1)C(=O)NCC1CCCN1S(=O)(=O)c1ccccc1` (stereo not drawn): the inhibition in experiment [1] was -36.4%; in experiment [2] it was -2.18%.
Taken in the same sequence, the figures for `Cn1ccnc1SCC(=O)NC1(C#N)CCCCC1` were -19.4% and -3.8%.
Regarding `C=C1C(=O)O[C@@H]2[C@H]1CC[C@H](C)[C@]1(O)CCC(=O)[C@@]21C`, the inhibition in experiment [1] was -18%; in experiment [2], 11.1%.
On to `CCN(CC)CCNC(=O)CCN1N=C(c2ccccc2)CCC1=O`, for which the inhibition is -4.6% in experiment [1] and -9.8% in experiment [2].
Consider `FC(F)(F)c1cccc(Oc2ccc3c(C(F)(F)F)cc(C(F)(F)F)nc3n2)c1`, for which the inhibition in experiment [1] was -2.81%; in experiment [2], -6.43%.
On to `COC(=O)c1cccc(NC(=O)c2ccc[n+]([O-])c2)c1`, for which the inhibition is -21.8% in experiment [1] and 4.7% in experiment [2].
